# From PubChem
# HP1b chromo inh: HTS for Inhibitors of HP1-beta Chromodomain Interactions with Methylated Histone Tails | AlphaScreen HP1-beta / biotin-H3K9me3 peptide binding | Potency, µM (titrated, usually from 114 µM), inactives show top-dose activity change, negative = inhibition, hits mostly inhibitors | 390,000 tested, 0.56% active | AID 540317, 2011; note: nearly all actives have a fitted effect of over 70% in size
#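 AlphaScreen: HP1-beta (50 nM) preformed 30 min with biotin-H3(1-18)K9me3 peptide (50 nM) in PBS pH 7.4, 0.01% Tween-20. Compound added for 30 min at RT, then streptavidin donor/nickel chelate acceptor beads (10 ug/mL) for 30 min.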
# G9a block: qHTS Assay for Inhibitors of Histone Lysine Methyltransferase G9a. 350,000 tested, 8.8% active. G9a H3K9 monomethylation, AlphaScreen, 2 h. Potency, µM (top dose mostly 102 µM), without a hit: at the top dose activity, negative = inhibition, most hits filed as inhibitors; note: % is set by controls: 0 for no effect and ±100 for the full control effect; nearly all actives have a fitted effect of over 75% in size
#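 Step 1: enzyme (final 20 nM) with compound, 15 min RT. Step 2: substrate peptide 500 nM and SAM 20 uM, 2 h RT. Step 3: anti-H3K9me1 antibody and AlphaScreen beads, 10 min, then plate read.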
# JMJD2A Tudor inh: qHTS Assay for Inhibitors of JMJD2A-Tudor Domain. Potency, µM (doses to about 114 µM), without a hit: top-dose activity change, negative = inhibition, actives largely listed as inhibitors. AlphaScreen JMJD2A-Tudor / H3K4me3 peptide binding. Lysine-specific demethylase 4A (Homo sapiens), O75164. AID 504339, 2011. 390,000 tested, 4.4% active; note: % is set by controls: 0 for no effect and ±100 for the full control effect; nearly all actives have a fitted effect of over 50% in size
# Target sequence (O75164 whole entry, looked up, the tested form may be a part): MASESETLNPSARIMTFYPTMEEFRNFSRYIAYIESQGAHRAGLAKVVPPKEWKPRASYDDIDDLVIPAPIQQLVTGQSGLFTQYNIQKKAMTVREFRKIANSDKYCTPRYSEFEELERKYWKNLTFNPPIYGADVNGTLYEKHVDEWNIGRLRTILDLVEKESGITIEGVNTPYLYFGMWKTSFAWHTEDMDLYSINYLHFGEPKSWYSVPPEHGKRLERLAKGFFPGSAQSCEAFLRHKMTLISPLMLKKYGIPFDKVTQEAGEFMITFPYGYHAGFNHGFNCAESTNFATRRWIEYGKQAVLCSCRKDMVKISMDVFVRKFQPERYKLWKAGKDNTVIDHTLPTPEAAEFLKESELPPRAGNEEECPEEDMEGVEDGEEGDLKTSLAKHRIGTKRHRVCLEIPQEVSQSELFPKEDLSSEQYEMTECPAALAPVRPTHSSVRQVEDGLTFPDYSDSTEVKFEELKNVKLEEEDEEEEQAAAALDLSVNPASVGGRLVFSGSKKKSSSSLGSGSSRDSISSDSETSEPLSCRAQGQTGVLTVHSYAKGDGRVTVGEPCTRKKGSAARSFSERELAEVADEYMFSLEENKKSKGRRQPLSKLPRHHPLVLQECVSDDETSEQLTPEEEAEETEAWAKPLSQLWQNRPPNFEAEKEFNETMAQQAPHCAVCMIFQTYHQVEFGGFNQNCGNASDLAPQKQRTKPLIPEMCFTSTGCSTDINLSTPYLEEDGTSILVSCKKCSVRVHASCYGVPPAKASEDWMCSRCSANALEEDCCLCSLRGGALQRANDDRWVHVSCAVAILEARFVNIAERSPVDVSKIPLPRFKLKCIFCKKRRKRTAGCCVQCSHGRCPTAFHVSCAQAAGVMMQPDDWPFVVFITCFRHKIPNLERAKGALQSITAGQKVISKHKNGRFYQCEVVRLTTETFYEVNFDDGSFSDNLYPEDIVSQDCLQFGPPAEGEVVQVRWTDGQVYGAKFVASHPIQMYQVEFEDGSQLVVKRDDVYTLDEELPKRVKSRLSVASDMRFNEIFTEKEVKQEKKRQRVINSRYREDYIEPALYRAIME
# BAZ2B inh: qHTS Assay for Inhibitors of BAZ2B; AlphaScreen BAZ2B-H3K14Ac peptide displacement; Potency, µM (top dose mostly 114 µM), for the others: at the top dose activity change, negative = inhibition, hits mostly inhibitors; 360,000 tested, 4.4% active; AID 504333, 2011; note: % is set by controls: 0 for no effect and ±100 for the full control effect; nearly all actives have a fitted effect of over 60% in size
#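 BAZ2B 50 nM plus b-H3(5-23)K14Ac 50 nM, PBS pH 7.4/0.01% Tween-20, 30 min RT; compound added (max 110 uM), 30 min RT; streptavidin donor/Ni-chelate acceptor beads 10 ug/mL final, 20 min dark; AlphaScreen read.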
# L3MBTL1 block: qHTS Assay for the Inhibitors of L3MBTL1 | AlphaScreen L3MBTL1–H3K9me1 peptide binding | Potency, µM (highest dose often 57.1 µM), for the others: top-dose activity, negative = inhibition, usual class: inhibitors | 230,000 tested, 0.66% active | AID 485360, 2010; note: % is set by controls: 0 for no effect and ±100 for the full control effect; nearly all actives have a fitted effect of over 60% in size
#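 L3MBTL1 50 nM + b-AHA-H3(1-15)K9me1 75 nM, 30 min RT; compound added, 30 min RT; streptavidin donor/Ni-chelate acceptor beads 10 ug/mL each final, 30 min RT dark; AlphaScreen read.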
# Sfp inh: qHTS Assay for Inhibitors of Bacillus subtilis Sfp phosphopantetheinyl transferase (PPTase); 310,000 tested, 3.5% active; AID 1490, 2009; Biochemical Sfp PPTase activity, qHTS; 4'-phosphopantetheinyl transferase ffp (Bacillus subtilis), Q9F4F7; Potency, µM, without a hit: largest response in the series, negative = inhibition, most hits filed as inhibitors;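 note: the enzyme is Sfp with the accession as filed and its product quenches rhodamine fluorescence; 0% = enzyme reaction without inhibitor and -100% = no enzyme wells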
#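 Step 1, compound plus 15 nM Sfp-PPTase, 15 min, room temperature. Step 2, add rhodamine-CoA (5 uM) and BHQ-2-YbbR (12.5 uM). Step 3, read 525/598 nm fluorescence at 0 and 30 min.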
# * hit, by the source's call; ? = inconclusive; / = not tested or not shown; [ ] = remark or other dose. Most compounds without a hit are left out; they make up all but 12% or so of the library. Calls come from the whole dose curve; as a rule, active = well fitted curve in the direction sought with a large enough effect; inconclusive = small, poorly fitted or top-dose-only effect, or another doubt; inactive = no such curve, though single readings can be large; an effect the other way counts as inactive or inconclusive. Potency is the fitted concentration of half-maximal effect.
SMILES,HP1b chromo inh,G9a block,JMJD2A Tudor inh,BAZ2B inh,L3MBTL1 block,Sfp inh
COc1ccc2c(c1)CCc1c(C(=O)NCc3cccnc3)noc1-2,23%,40µM*,-1%,15%,3%,-7%
Cc1ccc(OCCNC(=O)/C=C/c2ccccc2)cc1C,68%,12%,11%,4%,-7%,-4%
CCCOc1ccc(S(=O)(=O)N2CCOCC2)cc1[N+](=O)[O-],-7%,0%[59 µM],89µM*,-15%,/,17%
O=C(Nc1nc2ccc(Oc3ccccc3)cc2s1)c1cc([N+](=O)[O-])ccc1N1CCOCC1,-1%,16µM*,-32%,?,-17%,-24%
CC(C)C1=C2OC(N)=C(C#N)C(C#N)=C2C(C)CC1 (configuration not stated),34%,?,-3%,-33%,-9%,79µM*
CCCCNC(=O)CCC1N=C2c3ccccc3N=C(SCC(=O)NCCc3ccc(OC)c(OC)c3)N2C1=O (configuration not stated),-7%,5%[59 µM],-27%,-3%,/,/
Cc1cc2[nH]c(=O)c(=O)[nH]c2cc1S(=O)(=O)N(C)C1CCCCC1,36%,/,3.5µM*,1%,-1%,9%
CNCCCOc1ccc(Cl)cc1C(C)(C)C,?,14µM*,45µM*,32µM*,-4%,?
Cc1ccccc1-c1ccc2ncnc(N3CCNCC3)c2c1,/,3%[0.501 µM],/,/,/,0%
CCc1cccc(C)c1NC(=O)Cn1c(=O)cc(C(F)(F)F)c2c(C)nn(C)c21,1%,5%[59 µM],-8%,-17%,/,/
Cc1ccc(C)c(N2CCN(C(=O)C3CCCN(S(=O)(=O)c4ccc5c(c4)oc(=O)n5C)C3)CC2)c1 (configuration not stated),17%,-38%[59 µM],-25%,-20%,/,/
CCCC(=O)NC(c1ccc(C(C)C)cc1)c1ccc2cccnc2c1O (configuration not stated),53%,76%,-20%,-23%,2%,8%
CS(=O)(=O)c1ccc(SCC(=O)NC2CCS(=O)(=O)C2)c([N+](=O)[O-])c1 (configuration not stated),17%,32µM*,1%,-9%,11%,-28%
O=C1CNC(=S)N1CCCn1ccnc1,46%,-27%,-11%,-26%,12%,6%
Cc1cc(=O)n2nc(N3CCC(C(=O)Nc4c(C)cccc4C)CC3)sc2n1,63%,35%[59 µM],-3%,0%,/,/
CCCn1c(CCC(=O)O)ccc1-c1cccs1,16%,?,-26%,?,14%,25µM*
CC(C)(C)c1ccc(C(=O)NNC(=O)c2ccc(Cl)cc2)cc1,40%,-5%[59 µM],1%,1%,3%,14%
COc1ccc(-c2cc(C(=O)N3CCN(c4ncccn4)CC3)c3ccccc3n2)c(OC)c1,25%,?,-4%,-1%,1%,-2%
CN(Cc1ccccc1)C(=O)C1CCN(S(=O)(=O)c2ccc3nc4c(c(C(=O)O)c3c2)CCCC4)CC1,4%[57 µM],?,-32%,50µM*,/,7%
CCCCCC(CC)COC(=O)CC(C(=O)OCC(CC)CCCC)S(=O)(=O)O (configuration not stated),/,/,/,/,/,-13%
CCC(C(=O)Nc1cccc(Cl)c1C)n1nc(C)c2sc3ccccc3c2c1=O (configuration not stated),19%,-8%[59 µM],-18%,-8%,/,/
c1coc(CNc2ncnc3c2oc2ccccc23)c1,-10%,56µM*,-20%,?,-10%,5%
CCc1ccccc1NC(=O)Cn1cc2c(n1)CCC(C)C2 (configuration not stated),13%,1%[59 µM],-12%,2%,/,/
CCc1ccc(Sc2cc(C(=O)NCCCN3CCCC(C)C3)c3ccccc3n2)cc1 (configuration not stated),3%,-44%[59 µM],-35%,-21%,/,/
CCNC(=S)NNc1nc(N2CCCCC2)nc(N2CCOCC2)n1,-6%,?,-8%,/,/,11µM*
SMILES,HP1b chromo inh,G9a block,JMJD2A Tudor inh,BAZ2B inh,L3MBTL1 block,Sfp inh
CCN(CC)CCC(c1ccc(N(C)C)cc1)c1c(O)cc(OC)cc1OC (configuration not stated),?,?,40µM*,50µM*,/,-7%
COc1ccc(/C=C/C(=O)NCc2cccnc2)cc1,38%,-4%,3%,3%,0%,-4%
Cc1onc(-c2ccccc2Cl)c1C(=O)Nc1ccc(-n2nncc2C(C)(C)C)cc1,11%,-50%,-14%,-3%,-8%,1%
Cc1ccc(C(NC(=O)N2CCN(C)CC2)C(Cl)Cl)cc1F (configuration not stated),28%,?,-14%,-16%,4%,15%
NC(=O)COc1ccc2oc(-c3ccccc3)cc(=O)c2c1,7%,50µM*,-3%,/,/,19%
COC(=O)c1c(C)[nH]c(O)c1C=Nc1ccc(C#N)cc1,17%,18µM*,?,100µM*,-30%,45µM*
CC1(C)Cc2c(sc(NC(=O)C(=O)NCCCN3CCOCC3)c2C#N)CO1,22%,22µM*,2%,-20%,/,16µM*
COc1ccc(-c2c[n+](CC(=O)c3ccccc3)c3n2CCCCC3)cc1,21%,14%[12.7 µM],-19%,0%,6%,-1%
COc1ccccc1N1C(=O)C2C(c3ccccc3F)NN(C(=O)c3ccc(C)cc3)C2C1=O (configuration not stated),35%,20µM*,-16%,-3%,-4%,?
CC1CCc2c(nc3ncnn3c2NCCN(C)C)C1 (configuration not stated),12%,4µM*,56µM*,-25%,/,-10%
Cc1nc(Cc2nnc(SCC(=O)N3CCN(c4ccccc4)CC3)o2)cs1,15%,45µM*,-14%,-2%,0%,/
O=C(NNC1=NS(=O)(=O)c2ccccc21)c1ccc([N+](=O)[O-])cc1,11%,35µM*,-6%,-6%,/,-22%
CCN(CC)CCN1C(=O)C(=O)/C(=C(/O)c2ccc(C)cc2)C1c1cccnc1 (configuration not stated),57%,/,-7%,-39%,/,24%
Cc1cccc(N=c2c([N+](=O)[O-])nn(-c3ccc(Cl)cc3)n2O)c1,3%,28µM*,-9%,10µM*,/,14%
COc1ccc(C(=O)NCC(c2ccc(N(C)C)cc2)N2CCc3ccccc32)cc1 (configuration not stated),10µM*,10µM*,7.1µM*,8.9µM*,/,/
CC(C)(C)OC(=O)N1CCC(c2c(C(=O)NCC3CCN(C4CCCC4)C3)cnn2-c2ccc(F)cc2)CC1 (configuration not stated),23%,9%[59 µM],-26%,-10%,/,15%
Cc1cc(C(=O)c2cccs2)c(N)s1,?,40µM*,?,-55%,-5%,50µM*
O=C(CCOc1ccc(F)cc1)Nc1nccs1,19%,0%,-2%,-9%,-6%,-2%
O=C(Nc1ccccc1Cl)C1CCN(c2nc3ccccc3[nH]2)CC1,19%[57 µM],-1%[59 µM],-15%,2%,/,/
Cc1cc(C)c2c(C)c(C(=O)Nc3c(C)n(C)n(-c4ccccc4)c3=O)oc2c1,35%,71µM*,-11%,1%,-3%,0%
